Only some compounds are listed: those with a hit (about 4% of all), similar ones and a draw of the others.
GDH-TPI inh – GDH-TPI coupled enzyme inhibition counter-screen | GDH-TPI coupled enzyme counterscreen, NADH absorbance | inhibition, % at 4.8 µM | hit rate 1.2% among 360,000;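 note: 0% = DMSO wells and 100% = wells lacking the enzyme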
MazEF act – activators of E. coli MazEF toxin-antitoxin RNase | activation, % at 20 µM | hit rate 0.32% among 350,000 | FAM/BHQ RNA-DNA oligo cleavage fluorescence, 5 h | P0AE70; in the data active = activation above about 50%
Target sequence (P0AE70 whole entry, looked up): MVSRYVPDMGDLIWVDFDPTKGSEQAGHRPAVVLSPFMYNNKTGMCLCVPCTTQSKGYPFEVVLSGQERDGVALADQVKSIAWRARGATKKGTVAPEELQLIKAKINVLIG
Mtb bLac sens – beta-lactam sensitization of Mtb H37Rv; hit rate 0.27% among 330,000; AID 434955; M. tuberculosis H37Rv growth with meropenem, percent inhibition; inhibition, % at 25 µM; call rule not given here;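 note: growth measured after seven days incubation then overnight dye step; 0% = bacteria only wells and 100% = bacteria with antibiotic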
Mtb FBA inh – Mtb fructose-bisphosphate aldolase inhibition; P9WQA3; purified M. tuberculosis FBA, fluorescence read-out; inhibition, % at 1 µM; hit rate 2.3% among 360,000; in the data active = inhibition above about 27%;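 note: 0% = vehicle and 100% = reference inhibitor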
Target sequence (P9WQA3 whole entry, looked up): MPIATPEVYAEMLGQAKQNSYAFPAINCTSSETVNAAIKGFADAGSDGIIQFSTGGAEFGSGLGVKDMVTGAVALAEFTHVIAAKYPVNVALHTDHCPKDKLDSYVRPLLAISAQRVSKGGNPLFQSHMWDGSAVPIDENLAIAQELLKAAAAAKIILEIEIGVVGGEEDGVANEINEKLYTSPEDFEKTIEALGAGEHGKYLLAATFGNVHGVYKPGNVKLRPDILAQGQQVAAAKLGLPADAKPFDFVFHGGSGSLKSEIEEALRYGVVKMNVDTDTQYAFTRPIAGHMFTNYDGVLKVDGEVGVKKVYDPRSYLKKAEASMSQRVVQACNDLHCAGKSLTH
CCHF vOTU inh – CCHFV vOTU protease inhibition; Pep-AMC fluorescence; AID 651958; hit rate 0.55% among 370,000; inhibition, % at 11.5 µM; note: 0% = vehicle wells with enzyme and 100% = no enzyme wells
Numbers without * were called inactive; ? = inconclusive; . = no result shown; + = active, no number. Cut-off read from the data, not from the text of the source, unless noted: active = inhibition above about 30%; inactive = the rest.

SMILES | GDH-TPI inh | MazEF act | Mtb bLac sens | Mtb FBA inh | CCHF vOTU inh
COc1ccccc1NC(=O)Cn1c(C)nc2c(sc(=S)n2Cc2ccco2)c1=O | 32* | -20 | 2 | 1 | -5
O=C1CCN(Cc2ccc(O)cc2)CCN1CCO | 34* | 0 | -12 | 1 | 9
N#C/C(=C\c1ccc(O)c([N+](=O)[O-])c1)C(=O)NCc1ccccc1 | 44* | -5 | 4 | -12 | 25
CC1S/C(=N/N=C/c2ccco2)NC1=O (centres undefined) | 39* | 0 | 15 | -2 | 15
Cc1nc2nc(-c3ccccc3)cn2nc1C | 13 | -4 | -6 | 20 | -193
COC(=O)[C@H](CC(C)C)N(CCc1cn(Cc2ccccc2)nn1)S(=O)(=O)c1ccc(F)cc1Br | . | . | . | . | 10
CSc1ccccc1N=Cc1nc(-c2ccccc2)oc1O | 10 | -4 | 89 | -1 | -1
CC(C)(C)OC(=O)[C@H](Cc1ccccc1)NC(=O)c1ncn2c1c(=O)[nH]c1ccc(Br)cc12 | 8 | 0 | . | 2 | -10
CCCC(=O)OC12CCCN(C1)/C(=C/c1ccc(Cl)cc1)C2 (centres undefined) | . | . | . | . | 2
COc1ccc(/C(C)=N/NC(=O)c2ccc(NS(=O)(=O)c3cccs3)cc2)cc1 | 15 | 3 | 0 | 7 | -11
CN(C)/C=C/c1onc(-c2ccccc2Cl)c1C#N | 43* | -1 | 6 | -2 | 12
Nc1nc(N)c2cc(S(=O)(=O)c3ccc4ccccc4c3)ccc2n1 | 18 | 53* | . | 6 | -7
Cc1[nH]n(-c2ccc([N+](=O)[O-])cc2)c(=O)c1C=NCCN1CCN(C(=O)c2cccc(F)c2)CC1 | 34* | 4 | 1 | -2 | -6
Cc1ccc2c(c1)sc1nc(=O)ccn12 | 8 | 13 | -12 | 7 | -15
NC(=O)CC(NC(=O)Cc1ccc(Br)cc1)c1ccc(NCCN2CCCCC2)c([N+](=O)[O-])c1 (centres undefined) | -16 | 2 | -2 | 2 | 2
Cc1ccc2c(c1)C1CS(=O)(=O)N(Cc3ccccc3)C(=O)N1C2 (centres undefined) | . | . | . | . | -6
COCCN1Cc2cc(C(=O)OC)c3c(c2C1=O)c1cc(F)ccc1n3S(=O)(=O)c1ccc(C)cc1 | . | . | . | . | 8
COc1ccc(/C=N/Nc2nc3ccccc3c(=O)n2-c2ccccc2)cc1OC | 60* | 7 | 4 | -3 | 13
O=C(CCn1ccnc1)Nc1cc(Cl)ccc1O | 5 | -51 | -6 | 1 | 14
COCCN1C(=O)/C(=C/c2ccc(N3CCCC3)cc2)SC1=S | 3 | 318* | 6 | 0 | 10
COc1cc(/C=N/Nc2nc3ccccc3[nH]c2=O)ccc1O | 9 | 2 | 3 | 0 | -4
COc1cccc(/C=N/Nc2ncnc3scc(-c4ccccc4)c23)c1O | 32* | -62 | 99 | 5 | 18
Cc1ccn(C(C)CC(=O)N2CCc3ccccc32)n1 (centres undefined) | -5 | 10 | 2 | -1 | -6
CCOc1ccccc1Oc1coc2cc(OC(=O)N(C)C)ccc2c1=O | 3 | 6 | 1 | -1 | -2
Cc1cccn2c(=O)c3cc(C#N)c(=NC(=O)c4ccco4)n(Cc4ccco4)c3nc12 | 9 | 7 | 2 | + | -42
SMILES | GDH-TPI inh | MazEF act | Mtb bLac sens | Mtb FBA inh | CCHF vOTU inh
O=C(c1cccc(Br)c1)N1CCC(Oc2cccnc2)CC1 | . | . | . | . | -1
O=C(NCCc1ccccc1Cl)[C@@H]1CCCN1C(=O)[C@@H](NC(=O)N1CCOCC1)C1CCCCC1 | . | . | . | . | 6
COC(=O)C1=CN(CC2CCCO2)C=C(C(=O)OC)C1c1ccccc1C(F)(F)F (centres undefined) | 6 | -2 | 4 | 158* | -88
Cc1oc2c(CN3CCC(C)CC3)c(O)ccc2c(=O)c1-c1ccccc1 | 15 | -14 | -10 | 181* | -127
CCN1C(=O)/C(=C\N(C(C)=O)c2ccccc2)OC1=S | 63* | 0 | -3 | -2 | 20
N=c1c(C(=O)NCC2CCCO2)cc2c(=O)n3ccccc3nc2n1C1CCCCC1 (centres undefined) | 1 | 3 | 6 | + | -142
O=C1C(=O)N(Cc2cccs2)c2ccccc21 | 8 | 6 | 8 | 1 | -5
Cc1ccc(S(=O)(=O)N(CC(=O)N/N=C\c2cccs2)c2cccc3cccnc23)cc1 | 8 | 51* | 1 | 0 | -16
COc1ccc(NC(=O)C(=O)c2cn(CC(=O)N3CCOCC3)c3ccccc23)cc1OC | 33* | 6 | 0 | 0 | 16
COC(=O)COc1ccc(/C=C2/SC(=O)N(CC(=O)N3CCCC3)C2=O)cc1Br | 36* | 5 | 91 | -3 | 9
Cc1ccn2c(NC3CCCC3)c(-c3cccs3)nc2c1 | 9 | 3 | -5 | 11 | -9
CCCCNC(=O)Cn1nc(Cc2ccncc2)c2ccccc2c1=O | 0 | 12 | -4 | 1 | -11
CC1(C)CC(=O)c2cc(OCC(=O)N3CCN(Cc4ccccc4)CC3)ccc2O1 | 4 | -4 | -13 | 7 | -14
COC(=O)Nc1nc(-c2ccccc2)c(C(=O)c2ccc(Cl)cc2)s1 | 19 | 52* | -11 | -2 | 3
CCSc1ncc(/C=N/Nc2ccc([N+](=O)[O-])cc2)n1C | 4 | 13 | 0 | -19 | 3
CCOc1ccccc1-n1c(N)c(C(N)=O)sc1=S | 32* | 4 | ? | -2 | 6
CN1C(=O)C2(N=c3ccccc3=N2)c2ccccc21 | 19 | 8 | 17 | 30* | .
O=C(Nc1nc2ccc(S(=O)(=O)N3CCCCC3)cc2s1)c1cccnc1 | 40* | 4 | -6 | 3 | 7
O=C(OCc1cn(Cc2ccc(Cl)cc2)nn1)N1CCOCC1 | . | . | . | . | -3
COc1cc(/C=N/N2C(=O)C3C4c5ccccc5C(c5ccccc54)C3C2=O)ccc1O (centres undefined) | 34* | 2 | 1 | 1 | -5
CCOC(=O)[C@]12CCCCC/C=C\1N(CCc1ccc(Cl)cc1)C(=O)[C@H]2CC(=O)NCc1cccs1 | . | . | . | . | 8
O=C(CCc1c[nH]c2ccccc12)N/N=C/c1ccc2c(c1)OCO2 | 38* | 11 | -6 | -1 | 20
C=CCN1[C@@H](CC(C)C)COc2cc(F)ccc2S1(=O)=O | . | . | . | . | 6
COC(=O)CSc1nnc(-c2n[nH]c3c2CCC3)n1N | . | . | . | . | 2
COc1ccc(C2CC(c3ccc(C(F)(F)F)cc3)=NN2c2ccc(S(N)(=O)=O)cc2)cc1 (centres undefined) | 10 | -4 | . | 155* | -73
COc1ccc2c(C)c(CCC(=O)NC3CC3)c(=O)oc2c1 | 25 | 6 | 3 | 173* | -101
COc1ccccc1C(=O)Nc1sc2c(c1C#N)CCC2 | 6 | 80* | 2 | 0 | .
COc1cccc(CNC(=O)COc2cc3c(c4oc(=O)cc(C)c24)CCC(C)(C)O3)c1 | 20 | 1 | 4 | 168* | -82
Cc1ccc(NC(=O)COC(=O)/C=C/c2ccc(Br)o2)cc1S(=O)(=O)N(C)C | 17 | -5 | 63 | 5 | 4
